Hits are enriched below; roughly 9.4% of the tested compounds scored in any of these assays.
AMA1 RON2 block = AMA1-RON2 (P. falciparum) interaction inhibition; Potency, µM (top dose mostly 58.2 µM), usual class: inhibitors; AlphaScreen AMA1-biotinylated RON2 peptide binding; AID 720542; 360,000 tested, 0.2% active; note: nearly all actives have a fitted effect of over 45% in size
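AMA1 (3D7) with his tag at 25 nM final met compounds first, then biotinylated RON2 peptide at 25 nM; detection used donor plus acceptor beads, 10 µg/mL apiece, read by AlphaScreen after 30 min at room temperature.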
Pf growth 48h = inhibits P. falciparum growth in the first generation, 48 h; P. falciparum luciferase growth in erythrocytes, 48 h; Potency, µM (titrated, usually from 28.7 µM), hits mostly inhibitors; 310,000 tested, 5.9% active
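Luciferase-expressing parasites in RBCs, 2% Hct / 0.1% parasitemia final; RPMI 1640 + 0.5% Albumax; 37 C, 5% CO2, one generation; luminescence read-out, lower signal = inhibition.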
Pf growth 96h = P. falciparum growth inhibition at 96 hours; P. falciparum luciferase reporter growth, 96 h; AID 504834; 320,000 tested, 6.9% active; Potency, µM (titrated, usually from 28.7 µM), hits mostly inhibitors
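Compounds incubated with erythrocytes infected by luciferase-expressing P. falciparum (2% hematocrit, 0.05% parasitemia final) for 96 hours, 37 C in 5% CO2. Growth inhibition scored as decreased luciferase luminescence.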
SARS PLpro yeast = SARS-CoV PLP inhibition in yeast; Potency, µM (series often up to 32.9 µM), actives largely listed as activators; S. cerevisiae expressing SARS-CoV PLpro, growth rescue; 330,000 tested, 0.19% active; calls by dose curve; note: nearly all actives have a fitted effect of over 55% in size
Each line names hits and unclear results; the compound was inactive in the other large screens. Unless noted, calls come from the whole dose curve; as a rule, active = well fitted curve in the direction sought with a large enough effect; inconclusive = small, poorly fitted or top-dose-only effect, or another doubt; inactive = no such curve, though single readings can be large; an effect the other way counts as inactive or inconclusive.

O=C(c1cccs1)N1CCN(C(=O)C(c2ccccc2)c2ccccc2)CC1	Pf growth 96h inconclusive
COc1ccc(Cn2nnnc2C(C(C)C)N2CCN(c3ccccc3OC)CC2)cc1 (stereo unspecified)	Pf growth 48h 4.7µM
Clc1ccccc1-c1nc2nc3ccccc3nc2n1-c1ccc2c(c1)OCO2	Pf growth 48h inconclusive, Pf growth 96h 10.4µM
Fc1ccc(-n2cc(-c3ccccc3)c3c(=S)nc[nH]c32)cc1	Pf growth 48h inconclusive, Pf growth 96h inconclusive
CCc1ccc(NC(=O)Nc2ccc3c(c2)CCC3)cc1	none
O=C(NNC(=S)Nc1ccc(Cl)cc1Cl)c1ccncc1	Pf growth 96h 4.1µM
Cc1ccc(S(=O)(=O)Nc2ccccc2-c2ccccc2)cc1	Pf growth 96h 11.7µM
Cc1c(C#N)c2ccccc2n1CC(=O)NC(C)c1ccccc1 (stereo unspecified)	Pf growth 48h 2.9µM (no result: Pf growth 96h)
CCCCn1cnc2c(SCc3ccccc3)nc(N)nc21	none (no result: Pf growth 48h, Pf growth 96h, SARS PLpro yeast)
Oc1c(I)cc(Cl)c2cccnc12	Pf growth 48h inconclusive, Pf growth 96h inconclusive
CCCOc1ccccc1N/C(=N/c1nc(C)cc(C)n1)NC(=O)COc1ccc(OC)cc1	Pf growth 96h 4.7µM (no result: Pf growth 48h)
CC(=O)c1ccc(OCCCC(=O)Nc2cc(S(=O)(=O)N3CCCCC3)ccc2C)cc1	Pf growth 48h inconclusive, Pf growth 96h 13µM
COc1ccc(C(=O)NCCONC(=O)c2ccc(OC)cc2)cc1	none
CN(CC(=O)Nc1ccc(S(=O)(=O)N2CCCC2)cc1)Cc1ccc(Cl)cc1	Pf growth 48h inconclusive, Pf growth 96h 8.3µM
Cc1ccc2c(N)c(C#N)sc2n1	none
CC(C)(C)c1ccc(C(=O)NNC(=S)NC(=O)c2cccnc2)cc1	Pf growth 48h 13µM, Pf growth 96h inconclusive
Cc1ccc2nc(C)cc(Nc3ccc([N+](=O)[O-])cc3)c2c1	Pf growth 48h 0.74µM, Pf growth 96h inconclusive
COc1ccc(CNC(=O)C2CCN(S(=O)(=O)c3ccc4c(c3)NC(=O)C(C)S4)CC2)cc1 (stereo unspecified)	Pf growth 48h inconclusive, Pf growth 96h inconclusive
CCCc1ccc(/C=C2\C(=O)c3ccccc3C(O)=C2C(=O)OCC)cc1	Pf growth 48h 4.65µM, Pf growth 96h inconclusive (no result: AMA1 RON2 block)
Cc1ccc(CSc2nccc(-c3c(C)nc4ccccn34)n2)cc1	Pf growth 48h 13.1µM, Pf growth 96h inconclusive
CCOC(=O)Cn1cnc2c(C#N)c3n(c2c1=O)CCCCC3	none
O=C(c1ccccc1)N1CCN(c2ccc(Cl)cc2)CC1	Pf growth 48h inconclusive, Pf growth 96h 14.7µM
CCOc1ccc(N2C(=O)C3ON(c4ccccc4)C(c4cccs4)C3C2=O)cc1 (stereo unspecified)	Pf growth 48h 12µM
Cc1cc(C)c(C)c(S(=O)(=O)N2CCC(C(=O)Nc3ccncc3)CC2)c1C	Pf growth 48h inconclusive, Pf growth 96h 13µM
CN(CC(=O)Nc1ccccc1C(F)(F)F)C(=O)COc1ccccc1Cc1ccccc1	Pf growth 48h inconclusive, Pf growth 96h inconclusive
COc1cccc(NC(=O)CN2C(=O)CSc3ccc(S(=O)(=O)N4CCC(C)CC4)cc32)c1	Pf growth 48h inconclusive (no result: SARS PLpro yeast)
CCC(C)N1CCC2(CC1)N=c1c(c3c4c5c(C)c(O)c3c(O)c1=NC(=O)C(C)=CC=C[C@H](C)[C@H](O)[C@@H](C)[C@@H](O)[C@@H](C)[C@H](OC(C)=O)[C@H](C)[C@@H](OC)C=CO[C@@](C)(O5)C4=O)N2 (stereo partly specified)	Pf growth 48h 9.3µM, Pf growth 96h inconclusive (no result: SARS PLpro yeast)
O=C(CCCc1ccccc1)N=C1SC2CS(=O)(=O)CC2N1c1ccccc1 (stereo unspecified)	none
OCCN(Cc1cccnc1)Cc1ccccn1	AMA1 RON2 block 14µM (no result: Pf growth 48h, Pf growth 96h, SARS PLpro yeast)
CCOC(=O)c1c(/N=C/c2cccc(C)c2O)sc2c1CCN(C)C2	Pf growth 48h inconclusive, Pf growth 96h 1.65µM
Cc1ccc(-c2nc3ccccc3[nH]2)cc1NC(=O)c1ccco1	Pf growth 96h inconclusive
CN1/C(=C\C(=O)C[n+]2ccc(C(=O)c3ccccc3)cc2)C(C)(C)c2ccccc21	Pf growth 48h 2.1µM, Pf growth 96h 7.4µM
Cc1cccc(Nc2ccc([N+](=O)[O-])cn2)c1	Pf growth 48h inconclusive
CCOc1ccccc1N(CC(=O)Nc1ccccc1Br)S(=O)(=O)c1ccccc1	none (no result: Pf growth 48h, Pf growth 96h, SARS PLpro yeast)
CC(Cc1ccccn1)NC(=O)c1ccc(OC2CCN(Cc3ccccn3)CC2)cc1 (stereo unspecified)	Pf growth 96h 9.3µM
CCCCn1c(C)cc(/C=C(\C#N)C(=O)O)c1C	none
Cc1ccc(-c2nc3ccccc3[nH]2)cc1NC(=O)c1sc2cc(Cl)ccc2c1Cl	Pf growth 48h 3.3µM, Pf growth 96h inconclusive
COC(=O)[C@@]12CCCCN1[C@H](c1ccc(-c3cccc(Cl)c3)c(OC)c1)[C@@H]1C(=O)N(C)C(=O)[C@@H]12	Pf growth 48h 9.3µM, Pf growth 96h 7.4µM
CC(=O)N1CCc2cc(S(=O)(=O)N3c4ccccc4CC3C)ccc21 (stereo unspecified)	none (no result: Pf growth 96h)
CCCOC(=O)C1C2C=CC(C3CC23)C1C(=O)OCC(=O)c1ccccc1 (stereo unspecified)	none
CC(C)(C)[C@H]1COC(=O)[C@@H](NC(=O)OCC2c3ccccc3-c3ccccc32)C/C=C\C[C@@H](CC(=O)N[C@@H](CO)Cc2ccccc2)C(=O)N1	none (no result: Pf growth 48h, Pf growth 96h)
CCn1c(SCC(=O)Nc2ccc(-c3nc4ccc(C)cc4s3)cc2)nnc1-c1ccccc1	Pf growth 96h 13µM (no result: AMA1 RON2 block)
O=C(CCCn1c(SCC(=O)Nc2ccccc2C(F)(F)F)nc2ccccc2c1=O)NCC1CCCO1 (stereo unspecified)	Pf growth 96h inconclusive
COc1ccc(NC(=O)CN(C)C(=O)COc2ccccc2Cc2ccccc2)cc1	Pf growth 48h 9.3µM, Pf growth 96h inconclusive
CCC(=O)Nc1nc(C)c(-c2csc(Nc3cccc(O)c3)n2)s1	none (no result: Pf growth 48h)
Cc1ccc(C(=O)Nc2cccc(C(F)(F)F)c2)cc1Nc1ncnc2nc[nH]c12	Pf growth 48h 13µM, Pf growth 96h 13µM
CC1(C)CC(CC(=O)O)(c2ccc(F)cc2)CCO1 (stereo unspecified)	Pf growth 96h inconclusive (no result: Pf growth 48h)
COc1cc(C#Cc2c(-c3cncn3C)n(C)c3ccc(-c4cnc(N5CCOCC5)nc4)cc23)cc(OC)c1	none (no result: Pf growth 48h, Pf growth 96h)
CCOc1cc(-c2nc(-c3ccccc3)c(-c3cc([N+](=O)[O-])ccc3C)[nH]2)ccc1O	Pf growth 48h inconclusive, Pf growth 96h inconclusive (no result: SARS PLpro yeast)
N#CCSc1nc2ccccc2c2nc3ccccc3n12	Pf growth 48h inconclusive, Pf growth 96h 7.4µM

Compound activity (PubChem BioAssay)
